Assay results: PMC7862700, “An all-to-all approach to the identification of sequence-specific readers for epigenetic DNA modifications on cytosine”

Columns and labels:
Test in all cases: DAPPL (digital affinity profiling via proximity ligation, sequencing); 10 mM Tris-HCl pH 7.5, 50 mM NaCl, 1 mM DTT, 4% glycerol, room temperature, 30 min; GST-TFs on glutathione beads, 16-mer random dsDNA library, 0.1% formaldehyde crosslink after washing; high values mean tight binding
FEV = molecular target: T1, FEV (Homo sapiens, UniProt Q99581 1-238); details: protein: recombinant; tags: N-terminal GST; dsDNA, one strand shown
T1 sequence: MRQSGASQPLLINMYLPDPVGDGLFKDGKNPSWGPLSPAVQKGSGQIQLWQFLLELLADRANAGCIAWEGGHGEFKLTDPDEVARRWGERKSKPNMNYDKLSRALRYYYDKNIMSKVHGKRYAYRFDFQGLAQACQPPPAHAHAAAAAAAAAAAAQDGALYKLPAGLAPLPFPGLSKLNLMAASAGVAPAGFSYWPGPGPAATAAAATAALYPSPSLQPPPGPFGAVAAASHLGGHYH
Summary of the method: (§1)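 Each value of binding signal is a hexamer's read frequency for a factor divided by the same hexamer's frequency in the tag-only sample. Barcoded, bead-captured GST fusions of human transcription factors made in yeast were pooled with that sample and incubated with 200 nmole of a random double-stranded 16-mer DNA library in Tris/NaCl/DTT/glycerol buffer at room temperature for 30 min. Washing, 0.1% formaldehyde crosslinking, proximity ligation, PCR and Illumina NextSeq500 sequencing followed.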

ETV5 = ETV5 (Homo sapiens, UniProt P41161 1-510); details: protein: recombinant; tags: N-terminal GST; dsDNA, one strand shown
Summary of the method: as §1

HSF1 = HSF1 (Homo sapiens, UniProt Q00613 1-529); details: protein: recombinant; tags: N-terminal GST; chain copies: 3; dsDNA, one strand shown
Summary of the method: as §1

SPIC = molecular target: T2, SPIC (Homo sapiens, UniProt Q8N5J4 1-248); details: protein: recombinant; tags: N-terminal GST; dsDNA, one strand shown
T2 sequence: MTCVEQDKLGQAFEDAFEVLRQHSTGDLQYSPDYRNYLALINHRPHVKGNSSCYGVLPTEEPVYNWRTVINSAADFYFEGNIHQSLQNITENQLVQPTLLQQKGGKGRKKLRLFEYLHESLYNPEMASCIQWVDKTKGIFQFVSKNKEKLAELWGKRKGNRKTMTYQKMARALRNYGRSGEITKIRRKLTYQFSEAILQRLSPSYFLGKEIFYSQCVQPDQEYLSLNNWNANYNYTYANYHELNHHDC
Summary of the method: as §1

ELF4 = ELF4 (Homo sapiens, UniProt Q99607 1-663); details: protein: recombinant; tags: N-terminal GST; dsDNA, one strand shown
Summary of the method: as §1

ELK4 = molecular target: T3, ELK4 (Homo sapiens, UniProt P28324-2 1-405); details: protein: recombinant; tags: N-terminal GST; dsDNA, one strand shown
T3 sequence: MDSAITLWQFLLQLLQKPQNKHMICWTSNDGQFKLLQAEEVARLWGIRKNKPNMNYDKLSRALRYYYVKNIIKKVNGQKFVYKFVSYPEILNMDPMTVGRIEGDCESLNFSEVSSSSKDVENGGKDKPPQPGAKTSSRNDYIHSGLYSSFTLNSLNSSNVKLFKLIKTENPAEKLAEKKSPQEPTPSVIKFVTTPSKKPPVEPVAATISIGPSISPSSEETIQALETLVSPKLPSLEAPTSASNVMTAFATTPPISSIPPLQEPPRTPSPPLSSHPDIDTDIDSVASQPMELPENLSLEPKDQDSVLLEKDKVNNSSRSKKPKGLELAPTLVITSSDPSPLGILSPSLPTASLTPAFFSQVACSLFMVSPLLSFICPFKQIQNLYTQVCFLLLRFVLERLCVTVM
Summary of the method: as §1

ETV2 = molecular target: T4, ETV2 (Homo sapiens, UniProt O00321 1-342); details: protein: recombinant; tags: N-terminal GST; dsDNA, one strand shown
T4 sequence: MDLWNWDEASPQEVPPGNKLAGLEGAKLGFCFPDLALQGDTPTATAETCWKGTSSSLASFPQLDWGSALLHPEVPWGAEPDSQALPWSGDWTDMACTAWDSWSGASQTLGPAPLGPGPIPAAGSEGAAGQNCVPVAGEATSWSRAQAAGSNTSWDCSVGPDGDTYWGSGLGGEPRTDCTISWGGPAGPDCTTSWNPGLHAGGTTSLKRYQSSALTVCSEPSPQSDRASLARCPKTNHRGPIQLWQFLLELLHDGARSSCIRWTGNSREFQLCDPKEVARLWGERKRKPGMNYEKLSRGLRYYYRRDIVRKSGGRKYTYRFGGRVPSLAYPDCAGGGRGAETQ
Summary of the method: as §1

ELF3 = molecular target: T5, ELF3 (Homo sapiens, UniProt P78545 1-371); details: protein: recombinant; tags: N-terminal GST; dsDNA, one strand shown
T5 sequence: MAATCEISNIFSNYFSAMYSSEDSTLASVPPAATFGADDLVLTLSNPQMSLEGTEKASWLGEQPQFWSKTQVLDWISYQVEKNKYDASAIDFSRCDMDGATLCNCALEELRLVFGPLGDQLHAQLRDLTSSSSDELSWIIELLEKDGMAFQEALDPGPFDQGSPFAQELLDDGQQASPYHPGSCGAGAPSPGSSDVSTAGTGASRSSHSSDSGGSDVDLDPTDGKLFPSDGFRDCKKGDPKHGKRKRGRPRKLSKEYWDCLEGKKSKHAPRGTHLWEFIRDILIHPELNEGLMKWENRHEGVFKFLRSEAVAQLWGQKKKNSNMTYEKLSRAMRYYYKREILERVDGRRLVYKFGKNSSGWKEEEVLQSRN
Summary of the method: as §1

CRX = CRX (Homo sapiens, UniProt O43186 1-299); details: protein: recombinant; tags: N-terminal GST; dsDNA, one strand shown
Summary of the method: as §1

CRX, sequence (O43186 whole entry): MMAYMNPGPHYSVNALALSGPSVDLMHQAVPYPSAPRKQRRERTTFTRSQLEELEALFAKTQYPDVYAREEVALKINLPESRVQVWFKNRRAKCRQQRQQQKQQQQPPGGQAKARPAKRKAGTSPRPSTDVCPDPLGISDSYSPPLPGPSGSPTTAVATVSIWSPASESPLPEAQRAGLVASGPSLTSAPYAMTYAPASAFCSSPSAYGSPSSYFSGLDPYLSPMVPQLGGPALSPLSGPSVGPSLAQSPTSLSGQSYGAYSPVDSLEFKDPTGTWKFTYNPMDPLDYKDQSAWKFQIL
ETV5, sequence (P41161 whole entry): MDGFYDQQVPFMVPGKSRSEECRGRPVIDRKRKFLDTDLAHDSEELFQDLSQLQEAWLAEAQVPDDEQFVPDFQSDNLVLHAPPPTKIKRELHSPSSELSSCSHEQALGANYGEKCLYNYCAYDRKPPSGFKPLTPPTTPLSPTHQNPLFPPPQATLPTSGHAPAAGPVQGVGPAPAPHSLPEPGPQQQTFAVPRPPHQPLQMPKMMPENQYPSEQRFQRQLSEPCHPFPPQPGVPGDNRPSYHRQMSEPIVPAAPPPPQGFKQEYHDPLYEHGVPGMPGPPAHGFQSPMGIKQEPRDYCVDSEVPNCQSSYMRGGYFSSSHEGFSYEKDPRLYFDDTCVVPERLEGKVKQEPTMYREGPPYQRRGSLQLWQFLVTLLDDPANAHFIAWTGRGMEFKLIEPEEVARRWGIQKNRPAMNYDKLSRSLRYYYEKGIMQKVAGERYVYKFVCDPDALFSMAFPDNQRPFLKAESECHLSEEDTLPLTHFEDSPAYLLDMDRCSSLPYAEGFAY
HSF1, sequence (Q00613 whole entry): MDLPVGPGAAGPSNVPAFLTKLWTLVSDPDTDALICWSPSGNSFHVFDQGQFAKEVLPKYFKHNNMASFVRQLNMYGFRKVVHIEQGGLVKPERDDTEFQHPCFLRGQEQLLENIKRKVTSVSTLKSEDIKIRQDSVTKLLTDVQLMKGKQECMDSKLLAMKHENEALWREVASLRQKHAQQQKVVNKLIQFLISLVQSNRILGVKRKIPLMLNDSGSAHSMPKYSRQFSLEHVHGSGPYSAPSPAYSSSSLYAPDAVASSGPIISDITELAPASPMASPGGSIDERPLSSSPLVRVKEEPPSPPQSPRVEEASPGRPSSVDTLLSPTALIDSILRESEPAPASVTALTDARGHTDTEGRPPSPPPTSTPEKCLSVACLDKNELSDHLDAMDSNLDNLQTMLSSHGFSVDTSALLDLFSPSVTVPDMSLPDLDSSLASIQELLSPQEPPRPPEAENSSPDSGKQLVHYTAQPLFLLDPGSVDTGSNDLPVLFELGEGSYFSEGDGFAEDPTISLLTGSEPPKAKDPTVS
ELF4, sequence (Q99607 whole entry): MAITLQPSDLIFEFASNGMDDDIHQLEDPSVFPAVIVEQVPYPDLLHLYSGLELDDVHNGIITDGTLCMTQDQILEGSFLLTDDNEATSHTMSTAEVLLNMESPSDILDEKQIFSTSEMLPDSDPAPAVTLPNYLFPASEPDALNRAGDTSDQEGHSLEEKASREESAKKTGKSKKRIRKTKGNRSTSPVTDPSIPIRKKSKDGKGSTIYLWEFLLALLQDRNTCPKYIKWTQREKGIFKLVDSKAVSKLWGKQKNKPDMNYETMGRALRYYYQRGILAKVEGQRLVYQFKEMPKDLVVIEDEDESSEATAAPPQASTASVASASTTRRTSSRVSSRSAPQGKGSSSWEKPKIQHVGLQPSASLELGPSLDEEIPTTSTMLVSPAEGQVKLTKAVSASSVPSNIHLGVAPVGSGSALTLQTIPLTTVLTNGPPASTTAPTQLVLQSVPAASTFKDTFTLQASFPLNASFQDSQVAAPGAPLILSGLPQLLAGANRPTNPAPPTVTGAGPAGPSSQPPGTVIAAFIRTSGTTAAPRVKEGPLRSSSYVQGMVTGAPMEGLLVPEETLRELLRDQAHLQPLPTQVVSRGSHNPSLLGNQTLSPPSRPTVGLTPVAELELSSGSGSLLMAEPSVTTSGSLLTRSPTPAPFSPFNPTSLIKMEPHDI

For AACATC, the binding signal (FEV) was 1.63 fold enrichment (6-mer frequency, TF over GST control), the binding signal (ETV5) was 1.51 fold enrichment (6-mer frequency, TF over GST control) and the binding signal (HSF1) was 1.3 fold enrichment (6-mer frequency, TF over GST control). For the same sequence, the binding signal (SPIC) was 1.44 fold enrichment (6-mer frequency, TF over GST control), the binding signal (ELF4) was 1.41 fold enrichment (6-mer frequency, TF over GST control) and the binding signal (ELK4) was 1.41 fold enrichment (6-mer frequency, TF over GST control). For the same sequence, the binding signal (ETV2) was 1.45 fold enrichment (6-mer frequency, TF over GST control), the binding signal (ELF3) was 1.5 fold enrichment (6-mer frequency, TF over GST control) and the binding signal (CRX) was 1.12 fold enrichment (6-mer frequency, TF over GST control).
